These results are taken from PubChem BioAssay (NCI).

This is part of a sample that, as a whole, favours compounds with a hit. Of some 79,000 tested, about 15% had one in any assay. Unmarked numbers belong to inactive results. Calls of active or inactive are those of the source. No stated cut-off is given here; in the data, active means growth inhibition above about 70%; inactive means the rest.

Assay [1] in a line: NCI Yeast Anticancer Drug Screen. Data for the rad50 strain (AID 155).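 Further: 0% = growth of vehicle-only cultures of the same strain.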 Particulars: S. cerevisiae rad50 strain growth inhibition; at 50.0 µM; stronger effect = higher value. The procedure, abridged: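 Yeast carrying a defined DNA repair defect were exposed to test compounds, and growth was compared with vehicle-treated controls to give percent inhibition.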
Assay [2] can be described thus: NCI Yeast Anticancer Drug Screen. Data for the mec2-1 strain (AID 157). Particulars: S. cerevisiae mec2-1 strain, at 50.0 µM, stronger effect = higher value. The method, boiled down: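 Compounds were applied to mec2-1 yeast cells. Their growth was then compared with that of vehicle-treated cultures to give growth inhibition.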
Assay [3] in a line: NCI Yeast Anticancer Drug Screen. Data for the sgs1 mgt1 strain (AID 161).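 Further: 0% = growth of cultures given vehicle only.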 Particulars: S. cerevisiae sgs1 mgt1 strain, at 50.0 µM, stronger effect = higher value. The procedure, abridged:
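Percent growth inhibition was derived by comparing compound-exposed mutant yeast with vehicle-exposed cultures. The strain carries alterations in DNA damage repair.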

A short description of assay [4]: NCI Yeast Anticancer Drug Screen. Data for the cln2 rad14 strain (AID 165).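 Further: 0% = growth equal to vehicle treated cultures.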 The note with it: S. cerevisiae cln2 rad14 strain, at 50.0 µM, stronger effect = higher value. The method, boiled down:
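Strain: cln2 rad14 yeast, altered in cell cycle control and DNA damage repair. Read-out: growth inhibition vs vehicle.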

Assay [5] in a line: NCI Yeast Anticancer Drug Screen. Data for the bub3 strain (AID 167). Particulars: S. cerevisiae bub3 mutant strain, at 50.0 µM, stronger effect = higher value. The method, boiled down:
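Compounds were applied to a genetically altered yeast strain carrying a cell-cycle control defect. Growth inhibition was scored against vehicle-treated controls.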

Assay [6] can be described thus: NCI Yeast Anticancer Drug Screen. Data for the mlh1 rad18 strain (AID 175). The note with it: S. cerevisiae mlh1 rad18 strain growth inhibition; at 50.0 µM; stronger effect = higher value. The method, boiled down: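 A repair-deficient yeast strain is exposed to test compound, and growth is scored relative to vehicle-treated controls.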

In the case of `Cc1ccc(C)c(NC(=O)Oc2ccc(C(=O)OCc3ccccc3)cc2)c1`, the growth inhibition in assay [1] is 66.8%; in assay [2], 90.8% (active); in assay [3] it was 74.9% (active); in assay [4] it was 40.5%; in assay [5], 96.5% (active); in assay [6], 89.5% (active).

`Nc1ncc([N+](=O)[O-])c(=O)[nH]1`: the growth inhibition is -29.9% in assay [1]; -14.2% in assay [2]; -1.35% in assay [3]; -4.25% in assay [4]; 0.55% in assay [5]; 26.9% in assay [6].

`CN(C)Cc1cc(N=Nc2ccccc2)ccc1O`: the growth inhibition in assay [1] was -23.4%; in assay [2], -12.2%; in assay [3], -12.4%; in assay [4], 9.4%; in assay [5], 4.9%; in assay [6], -19.4%.

On to `CC(O)CNC(=O)C(C)Oc1ccc(OCC2CCCCC2)cc1` (configuration not stated), for which the growth inhibition in assay [1] was -2.8%; in assay [2] it was -12.9%; in assay [3], 6.65%; in assay [4], -9.7%; in assay [5], -53.7%; in assay [6], -15.9%.

In the case of `Cn1cnc(N)c1S(N)(=O)=O`, the growth inhibition was -11.8% in assay [1]; 2.45% in assay [2]; 9.7% in assay [3]; -6% in assay [4]; -6.3% in assay [5]; 26.1% in assay [6].

Turning to `N=C1N=Nc2nc(C(C(=O)c3cccs3)c3nc4n(c3O)C(=N)N=N4)c(O)n21` (configuration not stated), the growth inhibition in assay [1] is -5.1%; in assay [2] it was 17.1%; in assay [3], -1.25%; in assay [4], -15.3%; in assay [5], 1.7%; in assay [6], -12.3%.

With `CCCC(O)C(C)N` (configuration not stated), the growth inhibition in assay [1] was 4.3%; in assay [2], -3.1%; in assay [3] it was -2.9%; in assay [4], -0.2%; in assay [5], -2.25%; in assay [6], -3.15%.

Regarding `Cc1cn(C(=O)NC23CC4CC(CC(C4)C2)C3)c(=O)[nH]c1=O`, the growth inhibition was 14.8% in assay [1]; 1.6% in assay [2]; 11.1% in assay [3]; 9.65% in assay [4]; 10.9% in assay [5]; 82.2% (active) in assay [6].

For the molecule `C[N+]1(Cc2ccccc2)CCC(=O)CC1`, the growth inhibition was 4.05% in assay [1]; -12.9% in assay [2]; -7.1% in assay [3]; -13.1% in assay [4]; 10.9% in assay [5]; -13.8% in assay [6].

Take `CC(C)C(Br)C(=O)N1CCOCC1` (configuration not stated): the growth inhibition in assay [1] was -0.4%; in assay [2], -17.9%; in assay [3] it was -5.2%; in assay [4], -20.6%; in assay [5], -9.6%; in assay [6], -5.15%.

For `COC(=O)c1ccc(CSc2ccc(N)cc2)cc1`, the growth inhibition in assay [1] was 53.1%; in assay [2] it was 36.2%; in assay [3], 60.6%; in assay [4], 40.1%; in assay [5], 46.1%; in assay [6], 68.5%.

As for `Cc1ccc(S(=O)(=O)N/N=C2/CCCOC2)cc1`, the growth inhibition in assay [1] is 16.1%; in assay [2], 4.15%; in assay [3], 59.6%; in assay [4] it was 32.5%; in assay [5], 24.2%; in assay [6], 38%.

As to `CC(=O)N1c2cc(N=NN(C)C)ccc2NC(=O)CC1C` (configuration not stated), the growth inhibition in assay [1] was 20%; in assay [2], -3.05%; in assay [3] it was 9.5%; in assay [4], 0.65%; in assay [5], 4.2%; in assay [6] it was 34.3%.

Turning to `Cc1cccn2nnnc12`, the growth inhibition in assay [1] was -7.75%; in assay [2], -12.2%; in assay [3], -9.1%; in assay [4], 9%; in assay [5] it was 1.65%; in assay [6] it was -10.8%.

On to `CN(C)CCCSc1nc2ccccc2[nH]1`, for which the growth inhibition is -7.85% in assay [1]; -13.8% in assay [2]; -20.6% in assay [3]; 0.75% in assay [4]; 7.1% in assay [5]; -6.6% in assay [6].

As for `NC(=O)N/N=C1/CCC(O)CC1CC(=O)O` (configuration not stated), the growth inhibition in assay [1] is -7.85%; in assay [2] it was -4.75%; in assay [3], -7.05%; in assay [4], 12.7%; in assay [5], -57.9%; in assay [6] it was -2.95%.

In the case of `CCCCC(CC)CCC(O)C(O)C(C)C` (configuration not stated) (tested in a mixture with another compound), the growth inhibition in assay [1] was -3.85%; in assay [2], 3.2%; in assay [3], -7.8%; in assay [4], -14.3%; in assay [5], -8.95%; in assay [6], -14.8%.

`Cc1cc(C(O)CNCCn2cnc3c2c(=O)n(C)c(=O)n3C)ccc1O` (configuration not stated): the growth inhibition is 38.8% in assay [1]; -1.95% in assay [2]; 19.4% in assay [3]; 25.1% in assay [4]; -4.95% in assay [5]; 12.3% in assay [6].

Take `c1ccc2c(c1)CCC/C2=N\OCC1CO1` (configuration not stated): the growth inhibition in assay [1] is -7.5%; in assay [2], -28.4%; in assay [3], -35.2%; in assay [4], -3.1%; in assay [5], -33.1%; in assay [6], 7.05%.

Consider `O=S(=O)(N/N=C/c1ccc(Cl)c(Cl)c1)c1ccccc1`, for which the growth inhibition in assay [1] is 18.9%; in assay [2] it was 13.6%; in assay [3], 9.8%; in assay [4], -28.4%; in assay [5], 13.1%; in assay [6] it was 32.2%.

As to `N#Cc1c(-c2ccco2)c2c(n(C3OC(CO)C(O)C(O)C3O)c1=S)CCCC2` (configuration not stated), the growth inhibition in assay [1] was -12.3%; in assay [2], 6.9%; in assay [3], 15.7%; in assay [4], -7.75%; in assay [5], 5%; in assay [6], 14.8%.

In the case of `Nc1cc(C(F)(F)F)cc(C(F)(F)F)c1`, the growth inhibition in assay [1] is -6.2%; in assay [2] it was 1.6%; in assay [3] it was -0.85%; in assay [4], 16.6%; in assay [5], -1.4%; in assay [6], -10.4%.

For `CC(=O)NNc1nc(C)c(C(=O)NNC(=O)C(=O)Nc2cccc(C(C)=O)c2)s1`, the growth inhibition in assay [1] was 7.3%; in assay [2], 0.5%; in assay [3] it was -23.1%; in assay [4], 36.5%; in assay [5], 0.85%; in assay [6] it was -12.3%.

Regarding `Nc1[nH]c(=S)[nH]c(=O)c1N=Nc1c(Br)cc(S(N)(=O)=O)cc1Br`, the growth inhibition in assay [1] is 4.65%; in assay [2], -15.9%; in assay [3], -24.1%; in assay [4], -24.9%; in assay [5], 9.2%; in assay [6], 0.25%.

`Cn1c2c(c(=O)n(C)c1=O)C(=Nc1ccccc1)C(=O)N2`: the growth inhibition was 0.2% in assay [1]; 9.25% in assay [2]; 7.2% in assay [3]; -38.3% in assay [4]; 1.65% in assay [5]; 14.3% in assay [6].

`O=C(O)[C@@H]1CCC(=O)N1C(c1ccc2c(c1)OCO2)c1ccc2c(c1)OCO2`: the growth inhibition in assay [1] was -52.2%; in assay [2], -18.1%; in assay [3], -31.1%; in assay [4], 4.35%; in assay [5], -15.1%; in assay [6], -24.4%.

With `O=C1C2CC3C(C2)C13`, the growth inhibition in assay [1] was -1.55%; in assay [2] it was -6.9%; in assay [3] it was -8.05%; in assay [4] it was -5.9%; in assay [5], -10.2%; in assay [6], 11.5%.

As to `O=[N+]([O-])c1nccn1CCC[n+]1cccc2ccccc21`, the growth inhibition in assay [1] is -38.6%; in assay [2], -17.2%; in assay [3], -14.2%; in assay [4] it was -14.9%; in assay [5], -19.9%; in assay [6], -13.4%.

For the molecule `Nc1cc2c3c(cccc3c1Br)C(=O)OC2=O`, the growth inhibition in assay [1] was 99.5% (active); in assay [2], 99.8% (active); in assay [3], 99.7% (active); in assay [4] it was 99.3% (active); in assay [5], 99.7% (active); in assay [6] it was 99.5% (active).

In the case of `N/N=C(\c1ccccc1)C(Nc1ccccc1)c1ccccc1` (configuration not stated), the growth inhibition in assay [1] is 11.2%; in assay [2] it was -3.95%; in assay [3], -2.05%; in assay [4], -29%; in assay [5], -5.15%; in assay [6] it was 7.9%.

Consider `O=C(O)C1CCCCN1C(=O)c1ccccc1` (configuration not stated), for which the growth inhibition in assay [1] is -26.6%; in assay [2] it was -8.4%; in assay [3], -12.2%; in assay [4], -0.05%; in assay [5] it was -21.2%; in assay [6], -15.5%.

Regarding `COc1cc(Nc2cnc3cc(N)ccc3n2)cc(OC)c1OC`, the growth inhibition in assay [1] is -16.8%; in assay [2], -33.8%; in assay [3], -31.2%; in assay [4] it was -16.2%; in assay [5], -9.65%; in assay [6], -45.5%.

On to `CCCCCCCCCCCCCC1CCC(CC)N1` (configuration not stated), for which the growth inhibition in assay [1] was 92% (active); in assay [2] it was 93.7% (active); in assay [3], 92.2% (active); in assay [4] it was 91.6% (active); in assay [5], 91.8% (active); in assay [6], 91.8% (active).

For `CCOc1ccc(/C=C2\N=C(c3ccccc3)OC2=O)cc1OC`, the growth inhibition is 8.5% in assay [1]; 12.5% in assay [2]; 4% in assay [3]; 0.75% in assay [4]; 5.85% in assay [5]; 2.4% in assay [6].

Turning to `COc1ccc(C(C#N)NNC(=O)c2ccccc2O)cc1OC` (configuration not stated), the growth inhibition in assay [1] was 14.9%; in assay [2], 0.85%; in assay [3] it was 6.6%; in assay [4], 4.2%; in assay [5], 35.2%; in assay [6], -18.9%.

In the case of `Cc1ccc2nc(-c3ccc4nc(-c5ccc(N=Nc6ccc(-c7nc8ccc(-c9nc%10ccc(C)c(S(=O)(=O)O)c%10s9)cc8s7)cc6)cc5)sc4c3)sc2c1S(=O)(=O)O`, the growth inhibition was 12.7% in assay [1]; -13% in assay [2]; 21.4% in assay [3]; -0.3% in assay [4]; -3.2% in assay [5]; -26.9% in assay [6].

Take `CCCCCCCC/C=C/CCCCCCCC(=O)N(C)CC(=O)O`: the growth inhibition in assay [1] is -18.6%; in assay [2] it was -17%; in assay [3], 10.8%; in assay [4] it was -29.1%; in assay [5] it was 22.5%; in assay [6], -8.05%.
